# High-throughput results as filed in PubChem.
# Sampled rows, rich in hits. Any-hit rate of the full collection: about 6.5%.
# HT1080-NT tox: kills 2HG-producing HT-1080-NT fibrosarcoma cells | HT-1080-NT fibrosarcoma viability, CellTiter-Glo ATP luminescence, 48 h | AID 686970 | Potency, µM (top dose mostly 46.1 µM), most hits filed as cytotoxic | hit rate 1.6% among 360,000;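 further: NT is the 2HG producing partner of a matched IDH1 knockdown line; nearly all actives have a fitted effect of over 55% in size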
#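 Viability by CellTiter-Glo luminescence after 48 h compound exposure at 37C of HT-1080-NT cells (750/well, RPMI, 5% FBS). % activity scaled between DMSO wells and medium-only wells, then curve-fitted and categorized by curve class.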
# HT1080 IDH1KD tx: toxicity to HT-1080 IDH1 knockdown cells (counter line); HT-1080 IDH1 knockdown viability, ATP luminescence, 48 h; Potency, µM (titrated, usually from 46.1 µM), most hits filed as cytotoxic; hit rate 2% among 360,000; AID 686971
#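 Cytotoxicity counter-line: IDH1KD HT-1080, 48 h, CellTiter-Glo. Curves classed by r2, magnitude and activity.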
# Giardia killer: kills Giardia lamblia; Giardia lamblia trophozoite viability; hit rate 0.15% among 340,000; activity change, % at 7.66 µM, hits read low; AID 540267; in the data active means activity change below about -80%; inconclusive means between about -30% and that limit;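 further: parasites exposed to compound for two days anaerobically before the ATP read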
#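 Compounds were tested on trophozoites seeded at 100 cells/well and held 48 hrs at 37 deg C anaerobically. An ATP-based luminescent kit measured the remaining live cells.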
# IL1B secr inh: inflammasome signaling inhibition, IL-1 beta readout; THP-1 LPS/ATP IL-1B secretion, AlphaLISA, 16 h; stronger effect = lower value; hit rate 4.7% among 360,000; activity change, % at 57.5 µM; AID 743279; in the data active means activity change below about -50%; inconclusive means mostly about -30% to -49%
#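 THP-1 cells pretreated 1 hr with compounds (up to 57.5 uM final), then stimulated with LPS (250 ng/mL final) plus ATP (1.25 mM final); secreted IL-1B measured by AlphaLISA after 16 hr, decreased signal indicating inhibition.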
# TGFb inhibitor: TGF-b pathway inhibition; AID 588855; Potency, µM (titrated, usually from 46.1 µM), most hits filed as inhibitors; hit rate 1.2% among 410,000; HepG2 CAGA-GFP TGF-b/SMAD3 reporter, GFP fluorescence, 18 h; TGF-beta stimulated, 500 pg/mL final; further: nearly all actives have a fitted effect of over 65% in size
#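 Cell-based qHTS in HEPG2 carrying a CAGA-GFP Smad reporter; compounds added before 500 pg/mL final TGF-beta, 18 h incubation at 37 degrees C, GFP fluorescence quantified per cell by imaging cytometry.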
# HepG2 viability: kills HepG2 cells in TGF-b inhibitor counter-screen; AID 588856; HepG2 CAGA-GFP viability, ATP luminescence, 18 h; Potency, µM (doses to about 46.1 µM), most hits filed as cytotoxic; hit rate 0.76% among 410,000
#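 CellTiter-Glo luminescence gave cytotoxicity after 18 hours at 37 degrees C. The cells were HepG2 CAGA-GFP in 1% FBS DMEM, stimulated with 500 pg/mL TGF-beta after compound addition. %Activity was normalised to no-cell wells (complete cell-killing) and DMSO (no toxicity), and curves were fitted and classified.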
# Numbers stand for hits; . = inactive; ? = inconclusive; / = not tested or not shown; ! = not active in a repeat; [ ] = remark or other dose. Unless noted, the call rests on the fitted dose curve; in most records, active means well fitted curve in the direction sought with a large enough effect; inconclusive means small, poorly fitted or top-dose-only effect, or another doubt; inactive means no such curve, though single readings can be large; an effect the other way counts as inactive or inconclusive.
SMILES,HT1080-NT tox,HT1080 IDH1KD tx,Giardia killer,IL1B secr inh,TGFb inhibitor,HepG2 viability
COc1ccc(-c2csc(N(C)C(=O)c3cccs3)n2)cc1,.,.,.,-59.6,.,.
Cc1ccc(O)c(NC(=O)Cc2ccc3ccccc3c2)c1,?,.,.,-65,.,.
COC(=O)c1cc2cc(OC)ccc2n1C,.,.,.,.,.,.
Cc1cc(=O)[nH]c2sc(C(=O)N3c4ccccc4CC3C)c(N)c12 (configuration not stated),?,.,.,-60,.,.
C/C(=N\NC(=O)c1ccc(NS(=O)(=O)c2cccs2)cc1)c1ccc(O)cc1O,?,23.1µM,.,.,?,.
O=C1CCCN1C(=O)COc1ccccc1[N+](=O)[O-],.,.,.,.,.,.
COc1ccc(NC(=O)CSCC(=O)N2CCCc3ccccc32)cc1,?,?,.,.,.,.
CCCCNC(=O)NS(=O)(=O)c1ccc(C)cc1,.,?,.,.,.,.
O=C(Nc1cccc(S(=O)(=O)Nc2ccc(SC(F)F)cc2)c1)C1CCC1,15µM,.,.,.,.,.
CCOc1ccc(Nc2cc(C)nc(-n3nc(C)cc3C)n2)cc1,?,0.411µM,.,.,?,.
CCc1cccc2c(C(=O)CN3C(=O)NC4(CCc5ccccc54)C3=O)c[nH]c12 (configuration not stated),?,?,.,-58,?,.
CN(C)CCC(=O)N1C/C(=C/c2ccccc2)C(=O)/C(=C\c2ccccc2)C1,?,0.58µM,.,-100,2µM,.
O=c1c2cc(NC(=S)NCCCN3CCC(Cc4ccccc4)CC3)ccc2nc2n1CCCCC2,9.2µM,16µM,.,-91,?,16µM
Nc1sc(Cc2ccccc2)cc1C(=O)c1c(-c2ccccc2)[nH]c2ccccc12,7.3µM,4.6µM,/,.,/,/
Cc1ccccc1NC(=O)/C=C1\SC(=O)NC1=O,.,.,.,.,.,.
CC(C)N1C/C(=C/c2cccnc2)C(=O)/C(=C/c2cccnc2)C1,6.5µM,5.8µM,.,-104,7.1µM,.
COc1cccc(-c2nc(-c3cccc(C)c3)nc3cc(Cl)ccc23)c1,.,.,/,.,/,/
COc1ccc(C(OCC(O)CNCCc2ccc(S(N)(=O)=O)cc2)c2ccc(OC)cc2)cc1 (configuration not stated),.,?,.,-68,.,.
Oc1cccc(-c2sc3ccccc3c2-c2ccc(OCCN3CCCCC3)cc2)c1,21µM,12µM,/,.,/,/
CC(C)OCCCN1CC(=O)N2[C@@H](Cc3c([nH]c4ccccc34)C2(C)C)C1=O,.,.,.,.,.,.
Oc1c(Cl)cc(Cl)c2c1NCCC2,.,.,.,.,14µM,.
CC1=C(C(=O)N(C(C)C)C(C)C)CC(CC(=O)NCCCN(C)C)C(=O)N1CCC1=CCCCC1 (configuration not stated),.,.,/,/,.,.
Nc1ccn([C@H]2CS[C@@H](CO)O2)c(=O)n1,.,.,.,.,.,.
CC(C)(C)OC(=O)N1CCC(c2c(C(=O)NC3CCCCC3)cnn2-c2cccc(Cl)c2)CC1,/,/,/,/,17.8µM,.
CC1Sc2ccc(S(=O)(=O)N3CCN(c4ccccc4)CC3)cc2NC1=O (configuration not stated),.,.,.,.,?,.
SMILES,HT1080-NT tox,HT1080 IDH1KD tx,Giardia killer,IL1B secr inh,TGFb inhibitor,HepG2 viability
COc1ccc([C@H]2CC(=O)C=C(c3cc(C=O)ccc3OC)C2)cc1OC,.,.,.,.,.,.
CCc1cccc2c(C(=O)CN3C(=O)NC(C)(c4cccc5ccccc45)C3=O)c[nH]c12 (configuration not stated),?,15µM,.,.,?,.
COc1cc(C(=O)OCC(C)=O)ccc1OCc1c(C)noc1C,?,18µM,.,.,.,.
CN(Cc1ccccc1)C(=O)CN1CCN(S(=O)(=O)c2ccc(Cl)c(Cl)c2)CC1,.[9.24 µM],.,.,-54,?,.
CCc1cccc2sc(N3CCN(C(=O)c4ccc([N+](=O)[O-])o4)CC3)nc12,.,?,?,-103,18µM,.
O=C(CCn1c(=O)c2ccccc2n(Cc2cccc([N+](=O)[O-])c2)c1=O)N1CCc2ccccc2C1,.,.,.,.,.,.
O=C(Nc1ncc([N+](=O)[O-])s1)C1CC(=O)N(c2ccc(F)cc2)C1 (configuration not stated),.,.,-86.0,.,.,.
Cc1ccc(F)c(NC(=O)c2ccc(Cn3cc(Cl)cn3)cc2)c1,.,?,.,?,.,.
Clc1ccc2c(c1)C(N1CCNCC1)=Nc1ccccc1O2,.,.,.,.,.,.
CCCCCOc1ccc2oc(=O)c3c(c2c1)CCCN3C(=O)CN1CCCC(C(=O)OCC)C1 (configuration not stated),?,23µM,.,.,.,.
OC(c1ccccc1)(c1nc(/C=C/c2ccccc2)cs1)C(F)(F)F (configuration not stated),?,?,/,.,22µM,.
COc1ccc(CCN(Cc2cc3cc(C)cc(C)c3nc2Cl)C(=O)C2CC2)cc1,?,?,.,-69,?,.
COc1ccc(OC)c(Nc2ncnc3c2cnn3-c2cccc(Cl)c2)c1,/,/,/,/,.,.
CCCC[C@@H]1Cc2[nH][nH]c(=O)c2[C@@H](c2ccc(Cl)cc2)O1,.,.,/,.,/,/
CC(=O)N1CCN(c2ccc(NCc3cccc4ccccc34)cc2)CC1,.,.,.,-76,.,.
CCOc1ccc(CCNC(=O)c2ccc3c(c2)N(Cc2ccc(F)cc2)CCS3)cc1,/,/,/,/,.,.
Cc1cccc(N2CCN(C(=O)CCn3c(=O)[nH]c4ccccc4c3=O)CC2)c1C,.,.,.,.,.,.
COc1cc(-c2nnc(-c3ccncc3)o2)ccc1OCc1ccccc1,.,.,.,.,.,.
Nc1nc2n(n1)C(c1cccs1)CC(c1ccc(F)cc1)N2 (configuration not stated),.,.,.,.,.,.
Nn1c(SC/C=C/c2ccccc2)nnc1-c1ccccn1,.,.,.,.,.,.
